According to the supplement of paper PMC11732987, “Enantioselective OTUD7B fragment discovery through chemoproteomics screening and high-throughput optimisation” (Communications Chemistry, 2025):

Key:
Experiment in all cases: log2 ratio of Biotin-Ahx-Ub-VS probe labelling (fragment/DMSO); higher = less target engagement (more negative = stronger competition), active = hit call of the paper (q ≤ 0.05, log2 ratio ≤ -1)
Conditions in all cases: compound concentration: 200 uM; treatment time: 3 h
USP19 = molecular target: T1, USP19 (UniProt O94966)
T1 sequence (whole entry): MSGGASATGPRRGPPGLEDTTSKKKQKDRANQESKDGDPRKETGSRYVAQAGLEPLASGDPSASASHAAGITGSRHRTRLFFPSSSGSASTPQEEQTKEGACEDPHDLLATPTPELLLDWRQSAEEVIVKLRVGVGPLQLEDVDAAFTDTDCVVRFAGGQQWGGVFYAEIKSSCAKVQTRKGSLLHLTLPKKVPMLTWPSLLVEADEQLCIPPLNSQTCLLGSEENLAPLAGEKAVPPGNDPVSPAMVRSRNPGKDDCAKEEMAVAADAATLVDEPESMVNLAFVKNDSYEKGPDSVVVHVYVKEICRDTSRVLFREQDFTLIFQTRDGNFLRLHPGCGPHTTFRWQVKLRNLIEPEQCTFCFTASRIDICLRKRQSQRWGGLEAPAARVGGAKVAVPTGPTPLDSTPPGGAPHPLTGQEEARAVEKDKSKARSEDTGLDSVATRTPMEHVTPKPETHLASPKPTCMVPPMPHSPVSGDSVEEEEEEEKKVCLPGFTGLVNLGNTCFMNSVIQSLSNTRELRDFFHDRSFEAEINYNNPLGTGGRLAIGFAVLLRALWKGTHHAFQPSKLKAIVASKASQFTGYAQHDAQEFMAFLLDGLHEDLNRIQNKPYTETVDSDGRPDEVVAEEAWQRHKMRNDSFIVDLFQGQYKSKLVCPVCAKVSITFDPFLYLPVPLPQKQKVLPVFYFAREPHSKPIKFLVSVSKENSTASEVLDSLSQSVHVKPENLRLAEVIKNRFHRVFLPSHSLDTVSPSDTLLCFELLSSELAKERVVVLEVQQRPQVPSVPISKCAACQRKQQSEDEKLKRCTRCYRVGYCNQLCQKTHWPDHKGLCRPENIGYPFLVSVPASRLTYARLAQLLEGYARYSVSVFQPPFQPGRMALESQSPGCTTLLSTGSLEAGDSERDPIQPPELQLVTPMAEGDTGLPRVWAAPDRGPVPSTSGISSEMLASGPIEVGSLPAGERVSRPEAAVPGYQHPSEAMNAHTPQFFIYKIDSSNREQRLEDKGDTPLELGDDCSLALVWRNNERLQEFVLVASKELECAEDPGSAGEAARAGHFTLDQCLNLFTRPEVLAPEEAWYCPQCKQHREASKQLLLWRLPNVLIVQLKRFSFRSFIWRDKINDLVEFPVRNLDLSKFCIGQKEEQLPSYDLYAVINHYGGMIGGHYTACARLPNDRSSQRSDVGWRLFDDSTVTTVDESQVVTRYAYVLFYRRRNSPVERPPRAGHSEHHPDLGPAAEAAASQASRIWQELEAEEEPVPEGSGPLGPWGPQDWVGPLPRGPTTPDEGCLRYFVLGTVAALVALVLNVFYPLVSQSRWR
Summary of the method: (§1)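 HEK293T lysate in Tris/CHAPS/IGEPAL buffer with protease inhibitors (495 µg per sample) was given fragment at 200 µM or vehicle for 3 h, in triplicate. It then received Biotin-Ahx-Ub-VS at 0.5 µM final for 1 h. Labelled DUBs were NeutrAvidin-enriched, digested with LysC and trypsin, and run by diaPASEF LC-MS/MS. Values are average log2 fragment/vehicle ratios by unpaired t-test on global-median-normalised Spectronaut quantities of proteins with ≥2 unique peptides.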

USP22 = molecular target: T2, USP22 (UniProt Q9UPT9)
T2 sequence (whole entry): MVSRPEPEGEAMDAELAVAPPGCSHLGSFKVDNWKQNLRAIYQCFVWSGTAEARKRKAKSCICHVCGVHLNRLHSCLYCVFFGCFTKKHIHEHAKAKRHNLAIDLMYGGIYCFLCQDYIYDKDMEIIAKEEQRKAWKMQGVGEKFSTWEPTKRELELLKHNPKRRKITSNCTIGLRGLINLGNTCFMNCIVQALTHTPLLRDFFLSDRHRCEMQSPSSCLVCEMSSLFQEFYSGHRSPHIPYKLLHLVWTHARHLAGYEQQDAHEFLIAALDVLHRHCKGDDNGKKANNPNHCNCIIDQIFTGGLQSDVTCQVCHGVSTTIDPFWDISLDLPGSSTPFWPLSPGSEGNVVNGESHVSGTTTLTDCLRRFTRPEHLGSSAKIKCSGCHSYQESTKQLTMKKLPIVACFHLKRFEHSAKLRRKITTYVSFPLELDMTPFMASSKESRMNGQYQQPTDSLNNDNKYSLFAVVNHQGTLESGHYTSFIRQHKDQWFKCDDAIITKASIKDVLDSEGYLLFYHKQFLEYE
Summary of the method: as §1

USP24 = USP24 (UniProt Q9UPU5)
Summary of the method: as §1

USP25 = molecular target: T3, USP25 (UniProt Q9UHP3)
T3 sequence (whole entry): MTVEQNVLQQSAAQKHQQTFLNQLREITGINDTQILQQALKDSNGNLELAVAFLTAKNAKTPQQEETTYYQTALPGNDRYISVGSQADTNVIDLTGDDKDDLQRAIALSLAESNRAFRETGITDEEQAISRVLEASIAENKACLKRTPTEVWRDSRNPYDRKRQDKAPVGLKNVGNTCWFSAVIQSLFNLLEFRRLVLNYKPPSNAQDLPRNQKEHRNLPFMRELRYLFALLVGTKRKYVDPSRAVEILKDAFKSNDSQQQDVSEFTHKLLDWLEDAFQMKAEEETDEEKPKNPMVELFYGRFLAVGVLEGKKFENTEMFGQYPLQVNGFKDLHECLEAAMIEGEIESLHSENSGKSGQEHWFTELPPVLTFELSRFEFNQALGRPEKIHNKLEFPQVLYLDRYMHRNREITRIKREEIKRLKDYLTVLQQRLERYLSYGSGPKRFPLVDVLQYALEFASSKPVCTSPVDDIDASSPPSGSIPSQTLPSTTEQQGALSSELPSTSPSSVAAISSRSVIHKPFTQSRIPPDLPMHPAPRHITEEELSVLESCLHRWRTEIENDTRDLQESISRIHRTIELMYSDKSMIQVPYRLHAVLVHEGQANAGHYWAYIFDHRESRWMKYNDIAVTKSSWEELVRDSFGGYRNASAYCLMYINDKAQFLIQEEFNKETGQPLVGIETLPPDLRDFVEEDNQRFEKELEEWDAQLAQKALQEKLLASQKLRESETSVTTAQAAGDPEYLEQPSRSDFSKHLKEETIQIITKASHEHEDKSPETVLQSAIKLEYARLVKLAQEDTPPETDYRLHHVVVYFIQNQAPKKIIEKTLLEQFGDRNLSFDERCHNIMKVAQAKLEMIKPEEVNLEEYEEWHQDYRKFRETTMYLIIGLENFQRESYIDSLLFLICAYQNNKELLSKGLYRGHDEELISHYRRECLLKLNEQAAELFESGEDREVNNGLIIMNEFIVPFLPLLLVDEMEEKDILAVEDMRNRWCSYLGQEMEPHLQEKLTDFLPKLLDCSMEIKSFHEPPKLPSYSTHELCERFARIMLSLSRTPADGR
Summary of the method: as §1

USP28 = molecular target: T4, USP28 (UniProt Q96RU2)
T4 sequence (whole entry): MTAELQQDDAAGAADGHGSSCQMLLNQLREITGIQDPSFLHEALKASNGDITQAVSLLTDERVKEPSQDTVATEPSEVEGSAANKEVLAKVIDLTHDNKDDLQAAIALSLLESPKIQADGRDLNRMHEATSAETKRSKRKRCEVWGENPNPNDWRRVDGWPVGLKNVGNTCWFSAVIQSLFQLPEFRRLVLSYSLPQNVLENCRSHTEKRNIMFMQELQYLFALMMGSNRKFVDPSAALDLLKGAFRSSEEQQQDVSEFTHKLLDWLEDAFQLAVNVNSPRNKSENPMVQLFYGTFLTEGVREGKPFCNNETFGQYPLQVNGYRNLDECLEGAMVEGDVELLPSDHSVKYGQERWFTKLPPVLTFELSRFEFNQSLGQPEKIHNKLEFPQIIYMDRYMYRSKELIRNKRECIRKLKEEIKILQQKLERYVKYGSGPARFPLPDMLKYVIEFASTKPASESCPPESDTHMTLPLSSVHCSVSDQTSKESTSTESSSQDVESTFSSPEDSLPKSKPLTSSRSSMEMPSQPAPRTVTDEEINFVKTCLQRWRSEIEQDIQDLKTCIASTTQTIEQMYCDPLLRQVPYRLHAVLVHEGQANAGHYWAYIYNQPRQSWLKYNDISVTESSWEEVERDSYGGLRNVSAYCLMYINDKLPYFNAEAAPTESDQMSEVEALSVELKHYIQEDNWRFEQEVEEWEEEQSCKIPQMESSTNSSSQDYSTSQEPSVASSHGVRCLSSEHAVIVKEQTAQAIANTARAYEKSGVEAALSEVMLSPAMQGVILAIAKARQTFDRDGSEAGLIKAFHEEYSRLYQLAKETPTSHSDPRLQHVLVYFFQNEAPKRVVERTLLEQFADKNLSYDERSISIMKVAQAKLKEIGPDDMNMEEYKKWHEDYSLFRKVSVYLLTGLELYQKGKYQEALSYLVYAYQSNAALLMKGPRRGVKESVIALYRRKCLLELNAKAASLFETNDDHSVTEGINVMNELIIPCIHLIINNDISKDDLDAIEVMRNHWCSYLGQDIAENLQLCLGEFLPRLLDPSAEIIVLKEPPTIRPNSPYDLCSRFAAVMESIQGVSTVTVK
Summary of the method: as §1

Measured: log2 ratio of Biotin-Ahx-Ub-VS probe labelling

Chain of USP24 (Q9UPU5 whole entry): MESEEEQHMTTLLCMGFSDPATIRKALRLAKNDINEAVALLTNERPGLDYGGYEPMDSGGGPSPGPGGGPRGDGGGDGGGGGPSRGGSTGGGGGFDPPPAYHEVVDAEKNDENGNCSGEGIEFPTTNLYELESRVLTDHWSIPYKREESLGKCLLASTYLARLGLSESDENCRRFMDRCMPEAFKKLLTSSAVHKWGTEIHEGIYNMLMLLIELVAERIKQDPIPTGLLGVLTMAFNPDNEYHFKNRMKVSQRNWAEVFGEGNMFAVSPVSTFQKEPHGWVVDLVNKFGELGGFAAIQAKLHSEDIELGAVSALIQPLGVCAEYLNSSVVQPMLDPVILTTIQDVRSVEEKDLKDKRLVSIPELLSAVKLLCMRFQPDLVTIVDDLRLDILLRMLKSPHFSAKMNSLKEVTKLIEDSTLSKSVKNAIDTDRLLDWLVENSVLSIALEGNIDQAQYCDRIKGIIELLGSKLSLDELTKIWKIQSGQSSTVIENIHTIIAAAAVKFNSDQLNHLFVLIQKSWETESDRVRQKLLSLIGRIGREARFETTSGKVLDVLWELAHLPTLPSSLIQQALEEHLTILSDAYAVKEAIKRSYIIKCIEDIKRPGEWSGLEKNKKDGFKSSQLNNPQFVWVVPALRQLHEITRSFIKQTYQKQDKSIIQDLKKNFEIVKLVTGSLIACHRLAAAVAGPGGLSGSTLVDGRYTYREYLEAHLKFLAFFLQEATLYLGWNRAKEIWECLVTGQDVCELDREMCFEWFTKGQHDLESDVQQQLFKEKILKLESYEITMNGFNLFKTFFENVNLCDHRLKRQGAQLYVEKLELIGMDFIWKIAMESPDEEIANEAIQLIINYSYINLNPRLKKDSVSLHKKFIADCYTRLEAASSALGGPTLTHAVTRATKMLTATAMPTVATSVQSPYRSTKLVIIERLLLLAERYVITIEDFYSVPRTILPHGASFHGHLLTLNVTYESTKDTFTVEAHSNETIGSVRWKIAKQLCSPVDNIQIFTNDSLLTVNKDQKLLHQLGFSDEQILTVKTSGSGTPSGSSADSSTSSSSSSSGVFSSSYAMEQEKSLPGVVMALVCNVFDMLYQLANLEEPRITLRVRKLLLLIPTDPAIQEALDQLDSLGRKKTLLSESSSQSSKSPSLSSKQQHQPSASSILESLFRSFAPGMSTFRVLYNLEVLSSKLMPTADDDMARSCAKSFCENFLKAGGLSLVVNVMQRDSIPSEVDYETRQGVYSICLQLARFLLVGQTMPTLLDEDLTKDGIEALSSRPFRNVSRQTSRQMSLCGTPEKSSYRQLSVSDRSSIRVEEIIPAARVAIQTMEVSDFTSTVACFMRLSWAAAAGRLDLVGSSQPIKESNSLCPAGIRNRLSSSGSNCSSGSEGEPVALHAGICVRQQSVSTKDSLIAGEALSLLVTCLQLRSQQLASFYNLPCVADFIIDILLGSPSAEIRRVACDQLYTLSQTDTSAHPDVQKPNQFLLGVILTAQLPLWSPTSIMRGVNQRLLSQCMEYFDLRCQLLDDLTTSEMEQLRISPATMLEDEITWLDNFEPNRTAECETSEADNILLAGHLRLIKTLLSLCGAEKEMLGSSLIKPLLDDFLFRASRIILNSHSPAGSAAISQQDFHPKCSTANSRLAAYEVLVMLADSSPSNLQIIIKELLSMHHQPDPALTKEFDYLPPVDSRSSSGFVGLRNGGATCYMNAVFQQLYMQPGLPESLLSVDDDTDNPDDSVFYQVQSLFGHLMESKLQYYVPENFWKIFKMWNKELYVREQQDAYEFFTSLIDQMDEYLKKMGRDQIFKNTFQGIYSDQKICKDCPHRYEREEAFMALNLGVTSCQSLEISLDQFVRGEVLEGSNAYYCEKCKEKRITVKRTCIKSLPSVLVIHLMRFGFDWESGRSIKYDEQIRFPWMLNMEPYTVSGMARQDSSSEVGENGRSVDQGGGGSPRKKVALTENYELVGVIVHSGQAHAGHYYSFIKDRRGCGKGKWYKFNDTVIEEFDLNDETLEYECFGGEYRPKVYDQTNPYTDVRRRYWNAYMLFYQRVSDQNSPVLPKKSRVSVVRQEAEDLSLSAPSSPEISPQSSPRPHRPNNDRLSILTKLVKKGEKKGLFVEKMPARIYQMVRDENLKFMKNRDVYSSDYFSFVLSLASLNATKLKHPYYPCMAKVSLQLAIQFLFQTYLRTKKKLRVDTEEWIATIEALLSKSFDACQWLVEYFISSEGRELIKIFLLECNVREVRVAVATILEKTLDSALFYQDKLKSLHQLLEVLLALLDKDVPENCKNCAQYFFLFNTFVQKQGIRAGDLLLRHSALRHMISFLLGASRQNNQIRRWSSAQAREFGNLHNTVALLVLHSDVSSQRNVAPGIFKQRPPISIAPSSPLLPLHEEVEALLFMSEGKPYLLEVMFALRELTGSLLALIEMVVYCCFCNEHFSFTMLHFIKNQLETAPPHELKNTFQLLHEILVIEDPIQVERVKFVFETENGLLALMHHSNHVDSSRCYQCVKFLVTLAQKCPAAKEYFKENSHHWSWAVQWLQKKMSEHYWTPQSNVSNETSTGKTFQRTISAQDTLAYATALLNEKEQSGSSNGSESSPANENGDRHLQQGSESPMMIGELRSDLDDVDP

Cl.O=C(CCl)N[C@H]1C[C@@H](n2cccn2)C1
inactive: USP19 -0.157 | USP22 0.044 | USP24 -0.464 | USP25 -0.201 | USP28 -0.188
